# High-throughput results deposited in PubChem by National Center for Advancing Translational Sciences (NCATS).
# SMN2 splice enh – SMN2 splice variant enhancement | HEK293 SMN2-luciferase splicing reporter, luminescence, 30-36 h | Potency, µM (doses to about 46.1 µM), for inactives: at the highest dose activity change, positive = activation, most hits filed as activators | hit rate 2.8% among 210,000 | AID 1458; also: % of control where 0% means no effect; nearly all actives have a fitted effect of over 55% in size
#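 qHTS luciferase splicing reporter: luminescence rises when SMN2 exon 7 is included in transfected HEK293 cells. Compound exposure lasted 30-36 h at 37C, with 4.5 mM final sodium butyrate as control, followed by a ONE-Glo read.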
# NPC1 prom act – activators of NPC1 promoter; Huh7 NPC1 promoter luciferase reporter, 24 h; Potency, µM (top dose mostly 9.22 µM), inactives show at the top dose activation, actives largely listed as activators; hit rate 2.4% among 320,000; AID 485313; also: % of control where 0% means no effect; nearly all actives have a fitted effect of over 60% in size
#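 In 1536-well qHTS, Huh7 cells harboring an NPC1 promoter–luciferase construct received compound for 24 h; activation was quantified by luminescence following luciferase reagent addition.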
# ELG1 genotoxic – induces genotoxicity in HEK293T cells with luciferase-tagged ELG1; HEK293T ELG1-luciferase reporter, luminescence, 16 h; Potency, µM (series often up to 46 µM), inactives show at the highest dose activity change, positive = activation, usual class: activators; AID 504466; hit rate 1.3% among 330,000; also: % of control where 0% means no effect; nearly all actives have a fitted effect of over 60% in size
#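 Genotoxic stress is detected as increased luminescence from luciferase-tagged ELG1 in HEK293T cells, measured with ONE-Glo after a 16 hr treatment at 37 °C.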
# Rab9 prom act – activators of Rab9 promoter | Huh7 Rab9 promoter-luciferase reporter, luminescence, 24 h | Potency, µM (titrated, usually from 9.22 µM), inactives show top-dose activation, negative = inhibition, usual class: activators | hit rate 2.8% among 320,000 | AID 485297; also: % of control where 0% means no effect; nearly all actives have a fitted effect of over 60% in size
#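 Luciferase signal after 10 min detection reagent at ambient indicates Rab9 promoter upregulation; stably transfected Huh7 cells were treated 24 h with compound in DMSO at 37 °C, 5% CO2.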
# uPA surface inh – inhibitors of cell surface uPA generation. cell surface uPA generation assay, qHTS. Potency, µM (series often up to 38.3 µM), without a hit: at the highest dose activity change, negative = inhibition, most hits filed as inhibitors. hit rate 0.31% among 330,000; active = well fitted inhibition curve with a large enough effect; inconclusive = small, poorly fitted or top-dose-only effect; inactive = no such curve, though single readings can be large or run the other way; tested in mouse RAW 264.7 cells; also: % is scaled to controls: 0 for no effect and ±100 for the full control effect; nearly all actives have a fitted effect of over 55% in size
# FLuc counter – inhibits or activates purified firefly luciferase, miR-21 counter-screen | P08659 | Potency, µM (doses to about 57.5 µM), without a hit: top-dose activity change, negative = inhibition, hits mostly inhibitors | hit rate 6.9% among 360,000 | purified FLuc, Km substrates, luminescence inhibition;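 also: plate controls were vehicle for no effect and reference inhibitor for full effect; nearly all actives have a fitted effect of over 55% in size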
# Target sequence (P08659 whole entry, looked up): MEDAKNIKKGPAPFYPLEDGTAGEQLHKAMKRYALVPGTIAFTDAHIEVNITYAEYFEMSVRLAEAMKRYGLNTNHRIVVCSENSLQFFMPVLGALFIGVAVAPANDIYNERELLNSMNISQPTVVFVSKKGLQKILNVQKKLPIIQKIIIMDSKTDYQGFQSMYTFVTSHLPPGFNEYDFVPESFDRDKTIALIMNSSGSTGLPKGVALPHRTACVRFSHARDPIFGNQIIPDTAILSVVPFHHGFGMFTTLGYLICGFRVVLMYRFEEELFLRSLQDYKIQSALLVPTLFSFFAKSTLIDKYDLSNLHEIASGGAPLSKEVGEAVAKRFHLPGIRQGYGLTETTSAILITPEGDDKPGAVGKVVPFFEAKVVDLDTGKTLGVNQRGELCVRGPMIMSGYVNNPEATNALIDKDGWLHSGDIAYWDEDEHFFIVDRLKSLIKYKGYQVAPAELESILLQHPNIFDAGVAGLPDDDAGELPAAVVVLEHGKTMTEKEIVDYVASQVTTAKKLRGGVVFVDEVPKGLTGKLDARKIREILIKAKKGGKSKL
#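 Biochemical qHTS of compounds, final roughly 60 µM downward over six points, against 10 nM purified firefly luciferase using Km concentrations of substrates (10 uM D-luciferin, 10 uM ATP) in Tris acetate pH 7.5 buffer; luminescence output.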
# * marks the source's active call; other numbers are inactive results; ? = inconclusive; . = no result shown; ! = not confirmed by another sample; [ ] = dose if it differs, or a comment. Most compounds without a hit are left out; they make up all but 7.3% or so of the library. Unless noted, calls follow the shape of the dose curve; as a rule, active = well fitted curve in the direction sought with a large enough effect; inconclusive = small, poorly fitted or top-dose-only effect, or another doubt; inactive = no such curve, though single readings can be large; an effect the other way counts as inactive or inconclusive. Potency is read from the fitted curve at half-maximal effect.
SMILES,SMN2 splice enh,NPC1 prom act,ELG1 genotoxic,Rab9 prom act,uPA surface inh,FLuc counter
CCOc1ccc(Br)cc1C1C(C(=O)Nc2ccccc2OC)=C(C)Nc2nnnn21 (configuration not stated),-11%,.,.,.,.,1%
CCOc1ccccc1CN1C(=O)c2ccccc2C1C(=O)NC1CCCCCC1 (configuration not stated),0%,.,.,.,.,-7%
O=C1c2ccccc2S(=O)(=O)N1CC1CC(c2ccccc2)=NO1 (configuration not stated),14%,3.2µM*,4.1µM*,1.4µM*,5%,6µM*
CSc1ncc(C(=O)Nc2cccc(C)c2C)c(-c2ccccc2)n1,.,.,.,.,.,-2%
CCOC(=O)c1ccccc1NC(=O)c1sc2nc3n(c(=O)c2c1C)CCCCC3,.,.,.,.,.,-5%
CCCCNC(=O)CSc1nc(N)c(C(=O)Nc2ccc(OC)cc2)s1,.,26%,10%,28%,0%,17µM*
Cc1ccc(NC(=O)Cn2sc3nc(C)cc(C)c3c2=O)c(Cl)c1,.,3%,1%,-4%,5%,11µM*
C[N+]1(C)CC(O)[C@H](C(=O)[O-])C1 (some centres not stated),6%,.,.,.,.,.
Cc1ccc(-c2nc(-c3cccnc3)no2)c(C)c1,16µM*,2µM*,5.2µM*,1.8µM*,-3%,?
O=S(=O)(c1ccccc1)N1CCC2(CCN(c3ccncc3)CC2)CC1,-37%,.,.,.,.,.
O=C(c1ccco1)N1CCN(Cc2c(Cl)cccc2Cl)CC1,.,?,?,3.2µM*,15%,27µM*
O=C(NCCC1=CCCCC1)c1cc2ccccc2oc1=O,.,-1%,?,3%,24%,4.8µM*
Cc1cccc(NC(=S)NC(C)C(c2ccccc2)N2CCN(C)CC2)c1C (configuration not stated),-5%,-5%,0%,-1%,-8%,0%
O=C(O)/C=C/c1ccccc1[N+](=O)[O-],.,-4%,-2%,2%,-1%,3%
S=C(NCc1ccco1)N1CCN(Cc2ccco2)CC1,-2%,-1%,-1%,-3%,1%,-1%
Cc1cccc2sc(NC(=O)c3ccc(Cl)s3)nc12,-33%,2%,7%,21%,-19%,?
COc1ccc(C2C(=O)N(C3CCC(C)CC3)CC(=O)N2Cc2ccc(C)cc2)cc1OC (configuration not stated),.,.,.,.,.,-7%
COc1ccc(-c2cc(C(=O)NCC3CCCO3)c3cc(C(C)C)ccc3n2)cc1 (configuration not stated),.,-2%,-1%[9.26 µM],-1%,-19%,?
COc1cccc(NC(=O)Nc2cccnc2)c1,.,17%,2%,5%,15%,17µM*
O=C(O)c1ccc(/C=N/Nc2ncc(C(F)(F)F)cc2Cl)cc1,.,17%,6%,19%,3%,?
Nc1c(C(=O)N/N=C/c2cccnc2)cnn1-c1ccccc1,.,17%,5%,14%,-2%,?
CCc1ccc2nc(NC(=O)CSCc3c(C)noc3C)sc2c1,?,5%,8%,20%,1%,21µM*
COc1ccccc1CNC(=O)COc1cccc(-n2cnnn2)c1,.,-8%,4%,-7%,0%,1%
C/C(=N\Nc1nc2ccccc2s1)c1ccc(Br)s1,.,26%,-8%,15%,-11%,15µM*
COc1ccc(NC(=O)CSCc2cc(=O)c3cc(Cl)ccc3[nH]2)cc1,.,.,.,.,.,-8%
SMILES,SMN2 splice enh,NPC1 prom act,ELG1 genotoxic,Rab9 prom act,uPA surface inh,FLuc counter
O=C(Cc1ccccc1[N+](=O)[O-])NCc1ccc2c(c1)OCO2,138%,?,?,1.8µM*,1%,?
CS(=O)(=O)c1cccc(-c2csc(N3CCC(C(N)=O)CC3)n2)c1,.,2.5µM*!,10%,?,6%,0%
O=C(c1cc2c(=O)oc3ccccc3c2s1)N1CCN(c2cccc(Cl)c2)CC1,6%,.,.,.,.,-2%
Cc1ccc(/C=N/Nc2nnc(Cl)c3ccccc23)cc1,4.5µM*,?,2.3µM*,?,-16%,0.6µM*
Cc1ccccc1NC(=O)CN1C(=O)S/C(=C\c2ccc(-c3cccc(C(=O)O)c3C)o2)C1=O,11µM*,14%,9%,0%[1.84 µM],0%,?
O=C1OCCC1Sc1nnc(-c2ccccc2)o1 (configuration not stated),-9%,-2%,-2%,3%,-1%,?
COc1ccc(NC(=O)c2cc(-c3ccncc3)nc3ccccc23)c(OC)c1,.,.,-4%,.,2%,.
Cc1ccc(-c2nnc(COC(=O)c3ccco3)o2)cc1,.,-5%,13%,-2%,9%,13µM*
COc1cc(Cl)ccc1OCc1cc(C(=O)N(C)CCc2cnn(C)c2)no1,.,?,7%[9.26 µM],?,0%,12µM*
CC(=O)c1sc2nsc(SCCN3CCOCC3)c2c1N,.,1%,6%,16%,-4%,-19%
CN(C)c1ncnc2sc(-c3ccccc3)cc12,.,3%,15%,7%,-11%,15µM*
O=C(Nc1cccc(S(=O)(=O)Nc2ccccc2F)c1)c1ccc2ccccc2n1,-20%,-7%,-14%,-8%,5%,19µM*
Oc1cccc(/C=N/Nc2cccc3cccnc23)c1,.,?,?,?,-12%,0.67µM*
CCc1c(C)c2ccc(O)c(CN3CCN(c4ccc(F)cc4)CC3)c2oc1=O,.,.,.,.,.,-1%
COC(=O)c1sc(NC(=O)COc2ccccc2OC)nc1C,-12%,13%,2%,14%,-10%,?
Cc1cccc(/C=N\NC(=O)c2csnn2)c1,17%,?,?,28%,3%,8.5µM*
CCCn1c(C)cc(/C=C(\C#N)C(=O)OCC(=O)Nc2cccc(S(N)(=O)=O)c2)c1C,.,14%,5%,25%,-11%,3.8µM*
O=C(c1cc(COc2c(F)cccc2F)on1)N1CCCCCC1,.,?,?,2.8µM*,-5%,?
Cc1ccc(Cn2cnc3nc4c(cc3c2=O)CC(C)CC4)cc1 (configuration not stated),.,.,.,.,.,12µM*
Cc1ccc(/C=C/C(=O)Nc2ccc(S(=O)(=O)Nc3cc(C)nc(C)n3)cc2)cc1,.,3%,1%,-1%,-3%,11µM*
O=C(O)c1ccc(N=NNc2cccc([N+](=O)[O-])c2)cc1,11µM*,0.89µM*,?,0.63µM*,3%,2.4µM*
c1ccc2c(c1)oc1c(NCC3CCCO3)ncnc12 (configuration not stated),0%,-4%,2%,11%,1%,17µM*
Fc1ccc(OCc2nc(-c3cccs3)no2)cc1,?,3.2µM*,?,2.5µM*,0%,11µM*
CCCOc1cccc(C(=O)Nc2cccc3ncccc23)c1,.,4%,0%,7%,-2%,-12%
